Among all 5,500 compounds or so, about 2,000 (36%) were called active. Another 18% or so got no clear call; they are omitted. No stated cut-off is given here; in the data, active means normalized growth mostly below about 0.91 (no sharp cut-off); inconclusive means no clear call, values can overlap the other calls; inactive means mostly above about 0.92. Some of the results follow.
Assay: chemical genetic growth profiling, strain panel (AID 1159580);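 further: tested at 20 µM; growth read once vehicle control cultures reached saturation at 30 °C; 1 = growth at the plate median or of vehicle wells; lower values mean less growth of the strain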
Conditions: S. cerevisiae deletion strains, growth OD

Measured: normalized growth

Clc1ccc(CO/N=C(/Cn2ccnc2)c2ccc(Cl)cc2Cl)c(Cl)c1
active: locus YAL021C, strain ccr4, active compounds read low 0.0719 | locus YAL026C, strain drs2, active compounds read low 0.066 | locus YAL030W, strain snc1, active compounds read low 0.062 | locus YBL061C, strain skt5, active compounds read low 0.0675 | locus YBR009C, strain hhf1, active compounds read low 0.0713 | locus YBR023C, strain chs3, active compounds read low 0.0703 | locus YBR171W, strain sec66, active compounds read low 0.084 | locus YBR231C, strain swc5, active compounds read low 0.0712 | locus YBR279W, strain paf1, active compounds read low 0.0663 | locus YCL011C, strain gbp2, active compounds read low 0.0641 | locus YCL016C, strain dcc1, active compounds read low 0.0718 | locus YCL069W, strain vba3, active compounds read low 0.0674 | locus YCR088W, strain abp1, active compounds read low 0.0653 | locus YDL005C, strain med2, active compounds read low 0.0803 | locus YDL040C, strain nat1, active compounds read low 0.0648 | locus YDR001C, strain nth1, active compounds read low 0.0642 | locus YDR069C, strain doa4, active compounds read low 0.07 | locus YDR137W, strain rgp1, active compounds read low 0.106 | locus YDR159W, strain sac3, active compounds read low 0.103 | locus YDR195W, strain ref2 0.146 | locus YDR297W, strain sur2, active compounds read low 0.0626 | locus YDR334W, strain swr1, active compounds read low 0.0671 | locus YDR335W, strain msn5, active compounds read low 0.0633 | locus YDR392W, strain spt3, active compounds read low 0.0807 | locus YEL003W, strain gim4, active compounds read low 0.0579 | locus YEL037C, strain rad23, active compounds read low 0.0606 | locus YEL061C, strain CIN8 (second series), active compounds read low 0.0642 | locus YER015W, strain faa2, active compounds read low 0.0705 | locus YER016W, strain bim1, active compounds read low 0.0699 | locus YER111C, strain swi4, active compounds read low 0.0753 | locus YER155C, strain BEM2 (second series), active compounds read low 0.104 | locus YFR010W, strain ubp6, active compounds read low 0.0725 | locus YGL167C, strain pmr1, active compounds read low 0.0799 | locus YGL173C, strain kem1, active compounds read low 0.0926 | locus YGL227W, strain vid30, active compounds read low 0.067 | locus YGL240W, strain doc1, active compounds read low 0.108 | locus YGL253W, strain hxk2, active compounds read low 0.0581 | locus YHR013C, strain ard1, active compounds read low 0.111 | locus YHR027C, strain rpn1, active compounds read low 0.0678 | locus YHR030C, strain SLT2, active compounds read low 0.11 | locus YHR079C, strain IRE1, active compounds read low 0.138 | locus YHR142W, strain chs7, active compounds read low 0.0783 | locus YJL092W, strain hpr5, active compounds read low 0.0639 | locus YJL095W, strain BCK1 (second series), active compounds read low 0.0624 | locus YJL095W, strain BCK1, active compounds read low 0.119 | locus YJL115W, strain asf1, active compounds read low 0.076 | locus YJL129C, strain trk1, active compounds read low 0.0899 | locus YJL154C, strain vps35, active compounds read low 0.0641 | locus YJL164C, strain tpk1, active compounds read low 0.0663 | locus YJL166W, strain qcr8, active compounds read low 0.0665 | locus YJL187C, strain SWE1, active compounds read low 0.0662 | locus YJR066W, strain TOR1, active compounds read low 0.016 | locus YKL160W, strain elf1, active compounds read low 0.0739 | locus YKR026C, strain gcn3, active compounds read low 0.0685 | locus YKR091W, strain srl3, active compounds read low 0.0651 | locus YLL001W, strain dnm1, active compounds read low 0.0676 | locus YLL026W, active compounds read low 0.0627 | locus YLL041C, strain sdh2, active compounds read low 0.0619 | locus YLR027C, strain aat2, active compounds read low 0.0637 | locus YLR113W, strain HOG1, active compounds read low 0.138 | locus YLR221C, strain rsa3, active compounds read low 0.0614 | locus YLR258W, strain gsy2, active compounds read low 0.0647 | locus YLR262C, strain YPT6 (second series), active compounds read low 0.0952 | locus YLR320W, strain mms22, active compounds read low 0.0852 | locus YLR342W, strain FKS1, active compounds read low 0.0731 | locus YLR357W, strain rsc2, active compounds read low 0.13 | locus YLR370C, strain arc18, active compounds read low 0.0687 | locus YLR384C, strain iki3, active compounds read low 0.0679 | locus YML120C, strain ndi1, active compounds read low 0.0632 | locus YMR058W, strain fet3, active compounds read low 0.0659 | locus YMR125W, strain sto1, active compounds read low 0.0799 | locus YMR129W, active compounds read low 0.0624 | locus YMR205C, strain PFK2, active compounds read low 0.104 | locus YMR231W, strain pep5, active compounds read low 0.205 | locus YNL071W, strain lat1, active compounds read low 0.0653 | locus YNL183C, strain NPR1, active compounds read low 0.0338 | locus YNL209W, strain ssb2, active compounds read low 0.0716 | locus YNL248C, strain rpa49, active compounds read low 0.0816 | locus YNL322C, strain KRE1 (second series), active compounds read low 0.0683 | locus YNR049C, strain mso1, active compounds read low 0.0594 | locus YOR001W, strain rrp6, active compounds read low 0.0749 | locus YOR070C, strain gyp1, active compounds read low 0.0664 | locus YOR080W, strain dia2, active compounds read low 0.0735 | locus YOR083W, strain WHI5, active compounds read low 0.0763 | locus YOR106W, strain vam3, active compounds read low 0.0782 | locus YOR231W, strain MKK1, active compounds read low 0.116 | locus YOR265W, strain rbl2, active compounds read low 0.0668 | locus YOR270C, strain vph1, active compounds read low 0.112 | locus YOR290C, strain snf2, active compounds read low 0.0669 | locus YPL051W, strain arl3, active compounds read low 0.0756 | locus YPL078C, strain atp4, active compounds read low 0.08 | locus YPL106C, strain sse1, active compounds read low 0.105 | locus YPL240C, strain hsp82, active compounds read low 0.0633 | locus YPL256C, strain CLN2, active compounds read low 0.139
